{
  "source": "PubChem BioAssay (NCI)",
  "note": "Compounds without any hit were thinned out: in the full panel of roughly 83,000, 20% have a hit.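 The endpoint reported here, percent growth, reads 100 for growth as untreated, 0 for no net growth and -100 for all cells dead.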 Unmarked numbers belong to inactive results. The source made the active and inactive calls. The calls were made as follows: active = growth percent below 10; inactive = the rest.",
  "data": [
    {"test_system": "HL-60(TB) leukemia", "test": "NCI-60 one-dose screen, 48 h (100 = growth as untreated, 0 = no growth, -100 = all killed)", "details": "10 µM unless noted", "values": [
      {"smiles": "C#Cc1ccc(-n2c(/C=C/c3ccc(O)c(OC)c3)nc3ncccc3c2=O)cc1", "growth": "84.7%"},
      {"smiles": "COc1ccc(/C=C2\\SC(=S)N(CCCN3CCOCC3)C2=O)c(OC)c1", "growth": "83.1%"},
      {"smiles": "COc1ccc(-c2cc3c(nn2)-c2ccccc2C3=O)cc1", "growth": "57.4%"},
      {"smiles": "COc1ccc(-c2nc(C#N)c(NCC(c3ccc(Cl)cc3)N3CCCCC3)o2)cc1", "note": "(configuration not stated)", "growth": "74.3%"},
      {"smiles": "Cc1ccc(C2CC(c3cccc(Nc4ccncc4)c3)=Nc3c(N)nc(N)nc3N2)cc1", "note": "(configuration not stated)", "growth": "33.7%"},
      {"smiles": "Nc1nc(-c2cccc3ccccc23)cc2ccccc12", "growth": "-48.5% (active)"},
      {"smiles": "Nc1nccc2c1ccn2-c1ccc(NC(=O)c2ccc(N3CCOCC3)c(C(F)(F)F)c2)cc1", "growth": "-4.36% (active)"}
    ]}
  ]
}
